The source of these data is PubChem BioAssay AID1671202 (University of Kansas High Throughput Screening Laboratory, 2021).

Values joined by “and” are separate entries in the source; they are usually repeats but may differ in a detail not shown here. Equal entries are not always repeated. The whole screen tested about 190,000 compounds, of which about 6,900 (3.6%) were called active. This excerpt belongs to a sample that is enriched for actives. A number with no mark means an inactive call. No stated cut-off is given here; in the data, active means inhibition above about 50%; inactive means the rest.

In general, inhibition refers to the relative decrease from the control value, in per cent.

Chain of Huntingtin (Homo sapiens) (P42858 whole entry, looked up, stated change not applied): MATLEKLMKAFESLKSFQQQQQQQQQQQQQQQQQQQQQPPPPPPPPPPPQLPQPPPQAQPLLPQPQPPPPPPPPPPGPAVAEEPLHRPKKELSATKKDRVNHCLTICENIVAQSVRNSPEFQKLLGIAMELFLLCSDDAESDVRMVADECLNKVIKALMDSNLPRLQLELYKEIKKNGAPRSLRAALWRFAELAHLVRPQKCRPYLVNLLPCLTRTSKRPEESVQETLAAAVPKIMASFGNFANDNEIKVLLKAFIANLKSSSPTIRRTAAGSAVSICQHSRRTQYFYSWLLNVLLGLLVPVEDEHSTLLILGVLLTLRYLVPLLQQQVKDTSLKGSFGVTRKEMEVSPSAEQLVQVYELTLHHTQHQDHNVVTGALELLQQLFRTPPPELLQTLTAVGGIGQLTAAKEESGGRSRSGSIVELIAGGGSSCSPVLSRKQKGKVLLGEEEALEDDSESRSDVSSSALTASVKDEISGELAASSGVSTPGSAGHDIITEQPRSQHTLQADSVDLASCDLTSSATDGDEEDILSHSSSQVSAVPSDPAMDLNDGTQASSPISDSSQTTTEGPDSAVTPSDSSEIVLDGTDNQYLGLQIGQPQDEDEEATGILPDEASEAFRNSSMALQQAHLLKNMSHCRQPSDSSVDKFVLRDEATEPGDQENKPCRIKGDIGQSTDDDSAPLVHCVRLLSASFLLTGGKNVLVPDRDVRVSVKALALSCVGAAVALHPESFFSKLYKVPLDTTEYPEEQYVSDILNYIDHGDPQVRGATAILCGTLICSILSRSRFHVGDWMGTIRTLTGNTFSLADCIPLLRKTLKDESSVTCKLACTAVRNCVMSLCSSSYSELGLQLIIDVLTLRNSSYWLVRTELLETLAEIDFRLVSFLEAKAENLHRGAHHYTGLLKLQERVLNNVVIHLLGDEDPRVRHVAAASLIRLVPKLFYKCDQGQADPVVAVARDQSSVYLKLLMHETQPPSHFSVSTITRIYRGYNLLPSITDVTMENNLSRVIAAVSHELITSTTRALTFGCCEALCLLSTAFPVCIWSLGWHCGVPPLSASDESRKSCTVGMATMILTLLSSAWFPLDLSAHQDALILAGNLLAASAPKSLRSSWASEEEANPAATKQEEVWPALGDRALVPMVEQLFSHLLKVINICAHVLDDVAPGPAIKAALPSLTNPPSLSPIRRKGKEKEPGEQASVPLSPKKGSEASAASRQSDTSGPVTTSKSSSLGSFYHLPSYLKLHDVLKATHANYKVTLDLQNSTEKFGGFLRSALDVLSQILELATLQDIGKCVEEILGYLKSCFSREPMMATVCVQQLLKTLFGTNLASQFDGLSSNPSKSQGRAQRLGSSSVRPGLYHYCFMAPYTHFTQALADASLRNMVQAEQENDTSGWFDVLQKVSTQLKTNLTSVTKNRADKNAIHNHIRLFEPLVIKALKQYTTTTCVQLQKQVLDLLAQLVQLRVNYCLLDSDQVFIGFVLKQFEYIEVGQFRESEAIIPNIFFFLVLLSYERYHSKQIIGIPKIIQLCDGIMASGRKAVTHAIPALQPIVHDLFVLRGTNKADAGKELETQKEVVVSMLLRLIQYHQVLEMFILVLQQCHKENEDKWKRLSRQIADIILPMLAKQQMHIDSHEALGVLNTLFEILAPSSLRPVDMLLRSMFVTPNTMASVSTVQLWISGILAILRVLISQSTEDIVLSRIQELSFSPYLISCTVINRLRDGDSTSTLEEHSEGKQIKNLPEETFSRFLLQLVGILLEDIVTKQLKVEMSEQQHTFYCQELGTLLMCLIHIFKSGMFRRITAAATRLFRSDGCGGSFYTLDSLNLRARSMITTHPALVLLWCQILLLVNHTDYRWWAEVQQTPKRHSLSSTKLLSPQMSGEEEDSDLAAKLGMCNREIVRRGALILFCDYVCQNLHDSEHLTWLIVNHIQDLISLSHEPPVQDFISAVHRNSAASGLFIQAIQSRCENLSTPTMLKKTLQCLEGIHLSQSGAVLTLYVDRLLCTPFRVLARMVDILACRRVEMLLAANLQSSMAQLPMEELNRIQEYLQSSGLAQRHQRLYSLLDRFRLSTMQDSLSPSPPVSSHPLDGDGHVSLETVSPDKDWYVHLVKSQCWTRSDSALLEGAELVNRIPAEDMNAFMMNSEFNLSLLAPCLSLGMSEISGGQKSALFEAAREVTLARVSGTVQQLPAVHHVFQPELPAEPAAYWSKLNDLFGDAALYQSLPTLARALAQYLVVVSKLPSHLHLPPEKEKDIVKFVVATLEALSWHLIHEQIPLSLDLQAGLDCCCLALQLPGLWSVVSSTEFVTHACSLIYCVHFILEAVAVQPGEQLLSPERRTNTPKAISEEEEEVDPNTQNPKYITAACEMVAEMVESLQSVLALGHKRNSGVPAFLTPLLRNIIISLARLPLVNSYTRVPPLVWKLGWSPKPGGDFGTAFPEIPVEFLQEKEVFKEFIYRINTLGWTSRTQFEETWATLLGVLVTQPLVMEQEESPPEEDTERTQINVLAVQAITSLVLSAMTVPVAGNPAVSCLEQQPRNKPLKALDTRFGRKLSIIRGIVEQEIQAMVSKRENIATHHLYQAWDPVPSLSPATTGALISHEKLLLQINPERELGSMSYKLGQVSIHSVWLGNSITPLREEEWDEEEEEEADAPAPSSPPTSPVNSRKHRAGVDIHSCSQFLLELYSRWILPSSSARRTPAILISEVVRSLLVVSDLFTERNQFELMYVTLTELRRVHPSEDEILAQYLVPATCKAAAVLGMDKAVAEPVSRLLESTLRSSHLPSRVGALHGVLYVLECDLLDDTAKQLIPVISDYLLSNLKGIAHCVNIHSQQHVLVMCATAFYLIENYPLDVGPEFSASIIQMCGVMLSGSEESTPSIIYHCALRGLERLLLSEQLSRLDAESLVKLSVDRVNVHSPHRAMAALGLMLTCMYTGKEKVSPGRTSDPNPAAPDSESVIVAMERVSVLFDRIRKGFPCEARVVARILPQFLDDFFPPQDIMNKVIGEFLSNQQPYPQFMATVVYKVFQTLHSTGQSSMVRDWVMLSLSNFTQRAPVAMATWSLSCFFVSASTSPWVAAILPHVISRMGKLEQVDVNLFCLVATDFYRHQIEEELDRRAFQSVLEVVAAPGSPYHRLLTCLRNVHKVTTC

The assay addresses Huntingtin (Homo sapiens) (UniProt P42858). Description: mutant huntingtin-calmodulin interaction inhibitors – biochemical, AlphaScreen, primary screen (AID 1671202).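 On inhibition: 0% = both proteins with DMSO and 100% = one protein alone.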 The following applies: AlphaScreen His-mHTT/GST-CaM binding, luminescence; at 15 µM, hits give high values. (In Alpha technology, singlet oxygen from a donor bead excites a nearby acceptor bead.)
Regarding `C=C(C)CN(CC)Cc1cccc(OC)c1OC`, the inhibition was -4.5%.

Turning to `CCc1onc(C)c1C1CCCN1C(=O)c1nn(C)cc1Cl` (centres undefined), the inhibition is -0.93%.

In the case of `Cc1ccccc1-n1cnc(C(=O)NCCC(C)C)n1`, the inhibition was -3%.

With `O=C(NC1CC2CC1N(C(=O)NCCc1ccccc1)C2)c1cccnc1` (centres undefined), the inhibition was 0.1%.

As to `CCN(CC)CCCNC(=O)c1c(O)c2cc(F)cc3c2n(c1=O)C(C)CC3` (centres undefined), the inhibition was 98% (active).

Regarding `CC12C=CC(O1)C1C(=O)N(c3ccc(Cl)c(C(=O)O)c3)C(=O)C12` (centres undefined), the inhibition is -2%.

As for `Cc1cccc(C2C3=C(CCCC3=O)N=C3c4ccccc4C(=O)C32)c1` (centres undefined), the inhibition is 8%.

Take `COc1ccccc1NC(=O)N1CCC2(CC1)NC(=O)c1cc(F)ccc1N2C`: the inhibition is -0.74%.

As to `COc1ccc(C(=O)Nc2ccc(-n3nncc3-c3ccccc3)cc2)cc1`, the inhibition was 18%.

For `O=C(Nc1ccccc1)N1CCN(Cc2ccccc2)CC1`, the inhibition is -7.6%.

On to `COc1ccc(N2COc3ccc4c(=O)c(-c5ccccc5)coc4c3C2)c(OC)c1`, for which the inhibition is 75.6% (active).

As to `N#CSc1ccc(NC(=O)c2ccc(-n3cnnn3)cc2)cc1`, the inhibition was 8.8%.

Take `COc1cccc(N/C=C(\C#N)c2nc(-c3ccc(Cl)cc3)cs2)c1`: the inhibition was -2%.

As to `O=C1CCN(Cc2ccccc2)CCN1[C@H](CSc1ccccc1)c1ccccc1`, the inhibition is 98.8% (active).

With `O=[N+]([O-])c1ccccc1S(=O)(=O)Nc1cccc2cccnc12`, the inhibition was 98.6% (active) and 99% (active).

Turning to `Cc1ccc(C)c(NC(=O)Cc2ccccc2)c1`, the inhibition was 0.9%.

Consider `O=c1[nH]c(/C=C/c2cccc(Br)c2)nc2ccccc12`, for which the inhibition is -5.1%.

`CN1CCCc2cc(C(CNC(=O)C(=O)NC3CCCCC3)N(C)C)ccc21` (centres undefined): the inhibition was 5.1%.

Consider `CC1CN(C(=O)C2(c3ccccc3)CC2)CC1c1nc(-c2cccnc2)no1` (centres undefined), for which the inhibition is 29.4%.

`O=C(c1cccs1)N1CCN(C2=NN=C(c3ccccc3)CS2)CC1`: the inhibition is 86.5% (active).

Take `CN(C)c1ncccc1C(=O)Nc1ccccc1F`: the inhibition was -5.3%.

For the molecule `O=[N+]([O-])c1ccc(C=Nc2ccc(N=Cc3ccc([N+](=O)[O-])cc3)cc2)cc1`, the inhibition is 4%.

As for `CCCNc1cc(N2CCC(CCC(=O)NCc3ccccn3)CC2)ncn1`, the inhibition was 1.6%.

For the molecule `COc1ccc(C)cc1NC(=O)C1CN(C(=O)c2ccncc2)CC12CCCCC2` (centres undefined), the inhibition was 41.7%.

Regarding `COCOCCn1cc(CN2CCS(=O)(=O)N(Cc3ccc(-c4ccccc4)cc3)C(CC(C)C)C2=O)nn1` (centres undefined), the inhibition was 60.8% (active).

Consider `CCN(CC)CCNC(=O)c1cn(C2CCCCC2)c(=O)c2c1c1ccccc1n2C`, for which the inhibition is 6%.

With `COc1ccc(C(=O)Sc2nc(C)cc(C)n2)cc1`, the inhibition is 98% (active).

`CCC(=O)N1CCN(c2nc3c(s2)CC(C(=O)Nc2cc(C)ccc2C)CC3)CC1` (centres undefined): the inhibition was 18.3%.

Regarding `COc1ccc(C2=NN3COc4ccc(Br)cc4C3C2)cc1` (centres undefined), the inhibition was 34%.

Take `CCOC(=O)c1ccc(Oc2coc3c4c(ccc3c2=O)OCN(C2CCS(=O)(=O)C2)C4)cc1` (centres undefined): the inhibition was 6.6%.

Take `Cc1ccc(C(=O)N2CCCC(COc3ccc(C(=O)N4CCOCC4)cc3)C2)cc1` (centres undefined): the inhibition was 5.35%.

Take `O=C(NCCc1ccccn1)C1CCN(c2nccn3nc(-c4ccc(F)cc4)cc23)CC1`: the inhibition is 15%.

On to `COc1ccc(S(=O)(=O)NCCc2ccccc2)c(C)c1C`, for which the inhibition was -7.6%.

Take `COc1cc2c(cc1NC(=O)c1ccc(OC)c(OC)c1OC)oc1ccccc12`: the inhibition was -2.6%.

In the case of `Nc1nc(-c2cc3cc(Br)cc(Br)c3oc2=O)cs1`, the inhibition is -7%.

On to `COCCn1ccc2c(OCC(=O)Nc3cccc([N+](=O)[O-])c3)cccc2c1=O`, for which the inhibition is -19%.

Consider `CCCc1ccc(OCC(O)CN2CCN(C(=O)OCC)CC2)cc1` (centres undefined), for which the inhibition is 24.7%.

`CCC(C(=O)NCC(C)(O)CCSC)c1ccccc1` (centres undefined): the inhibition is -4.2%.

Consider `CC1CCc2nn(CC(=O)Nc3ccccc3Cl)c(=O)cc2C1` (centres undefined), for which the inhibition was 0.27%.

Regarding `Cc1cccc(CN2Cc3cccc4c3[C@H](C=CC4)CC2=S)c1`, the inhibition is 3.5%.

Take `CC(C)(C)C(=O)NCCNc1ccc([N+](=O)[O-])cc1`: the inhibition was 2.2%.

For `Cc1nnc2ccc(NC(=O)NCc3ccc(F)cc3)cn12`, the inhibition was -6.1%.

With `COCCNC(=O)c1cn2cc(C)ccc2n1`, the inhibition was -7.5%.

For `O=C(NCc1ccco1)Nc1c[nH]c2ccccc12`, the inhibition is 3%.

`COc1ccccc1-c1nc(C2CCN(C(=O)C3COc4ccccc4O3)CC2)no1` (centres undefined): the inhibition is 34.9%.

As to `Cc1ccc(OCCOCCN2CCOCC2)c([N+](=O)[O-])c1`, the inhibition is 2%.

In the case of `O=C(Cc1csc(NC(=O)C2CCCC2)n1)Nc1ccc2c(c1)Cc1ccccc1-2`, the inhibition was -7.6%.

As for `COc1cc(C(c2cc3c(cc2O)OCO3)N2CCCC2)cc(OC)c1OC` (centres undefined), the inhibition is 81.6% (active).

As to `COc1cc(OC)c2c(C)cc(=O)oc2c1C(CCN1CCCCC1)c1ccc(N(C)C)cc1` (centres undefined), the inhibition is 78.3% (active).

Consider `O=C(NCc1ccc(Cl)cc1)C1CCN(c2nccn3nc(-c4ccccc4)cc23)CC1`, for which the inhibition was 52% (active).

Regarding `O=c1[nH]c(C=C2C=Nc3ccc(Br)cc32)c(O)n1Cc1ccc(Br)cc1`, the inhibition is 93% (active).

For `Cn1nc(COc2ccc(F)cc2)c2c1CCN(C(=O)Nc1ccc(F)cc1)C2`, the inhibition was 80% (active).

Regarding `Cc1ccc(C(=O)N2CCC(CCNS(=O)(=O)c3ccc(C(C)C)cc3)CC2)cc1`, the inhibition was 53.6% (active).

As for `COc1ccc(S(=O)(=O)N=C2C=C(Br)C(=O)c3ccccc32)cc1`, the inhibition is 31%.

Turning to `Cc1ccc(-c2ccc(CN3C(C(C)C)C(=O)N(Cc4cn(CCC5OCCO5)nn4)CCS3(=O)=O)cc2)cc1` (centres undefined), the inhibition was 14.9%.

Regarding `CN1CCc2c(n(-c3ccccc3)c3ccccc23)C1=O`, the inhibition is 56.8% (active).

On to `Cc1ccc(N2C(=O)C3C4C=CC(CC4)C3C2=O)cc1Cl` (centres undefined), for which the inhibition is -5%.

Regarding `CCOc1ccc(/C=C2/N=C(c3ccc(Cl)cc3)OC2=O)cc1OCC`, the inhibition was -5%.

Take `CCOc1cc(/C=C2\NC(=O)NC2=O)cc(Cl)c1OC(C)C`: the inhibition was 14%.

Take `Cc1ccc(CCNC(=O)c2cc3n(n2)CCCN(Cc2ccc(Cl)cc2)C3=O)cc1`: the inhibition is 27.7%.

For the molecule `COc1ccc(C2C(=C(O)c3ccc(Cl)cc3)C(=O)C(=O)N2CCCN(C)C)c(OC)c1` (centres undefined), the inhibition is -4.4%.

With `O=C(c1cccc2c1CCN2C(=O)C1CC1)N1CCOCC1`, the inhibition is -4.9%.

As to `Cc1ccc(C2NC(=O)c3c(sc4c3CCCC4)N2)cc1` (centres undefined), the inhibition was 5%.

Take `COc1ccc(N2CCN(C(=O)CSCc3ccccc3)CC2)cc1`: the inhibition was 20.7%.

Take `Cc1ccc(C(=O)N2CCC(CCNS(=O)(=O)c3ccccc3F)CC2)cc1`: the inhibition was 39.1%.

In the case of `CN(C)c1ccc(CN2CCc3nc(N4CCOCC4)ncc3C2)cc1`, the inhibition was 96.6% (active).

Regarding `Cn1c(/C=C/c2ccc(Cl)cc2)nc2ccccc21`, the inhibition was -18.9%.

For `COC(C(=O)Nc1ccc(C(C)=O)cc1)c1ccccc1` (centres undefined), the inhibition is -1.7%.

For `COC(=O)c1ccc(NC(=O)C(c2ccccc2)n2cccc2)cc1` (centres undefined), the inhibition was 75.5% (active).

Take `Cc1cccc(C(=O)N2CCN(c3nc4ccccc4n(CC(C)C)c3=O)CC2)c1`: the inhibition is -13.3%.

On to `N#Cc1c(N=Cc2ccc(Br)cc2)sc2c1CCC2`, for which the inhibition is 23%.

Take `Cc1cccc(-n2nnc(C(=O)NCCN3CCCC3)c2N)c1`: the inhibition is 2%.

As for `COc1ccc(C(=O)N2CCc3cc(OC)c(OC)cc3C2c2ccccc2)cc1OC` (centres undefined), the inhibition is 83.2% (active).

As for `COc1cc(-c2ccc(O)c(O)c2)cc(=O)c2c(C)oc(C)c12`, the inhibition is 49%.

Regarding `COc1ccc(SC[C@H](Cc2ccccc2)N2CCN(CCc3ccccc3)CCC2=O)cc1`, the inhibition is 92.2% (active).

Turning to `O=C(NCCN1CCOCC1)C1CC(=O)N(CCc2c[nH]c3ccc(F)cc23)C1` (centres undefined), the inhibition was -6.88%.

Turning to `O=C(Nc1cccc(F)c1)N1CCC(N2CCN(Cc3ccc(F)cc3)C2=O)CC1`, the inhibition is 13%.

With `Cc1ccc(C(=O)NCCOc2cccc3cccnc23)cc1`, the inhibition was 9% and -2%.

Turning to `CCC(NC(=O)c1ncn[nH]1)c1ccccc1` (centres undefined), the inhibition was 89.5% (active).

`CCOc1ccc(NC(=O)C2CCC(N3C(=O)c4ccccc4C3=O)CC2)cc1` (centres undefined): the inhibition was 2.4%.

As for `O=C(c1ccc(F)cc1)N1CCC(n2nc(-c3ccsc3)ccc2=O)CC1`, the inhibition was 93.2% (active).

On to `CCOc1ccc(/C=C2\CS/C(=C\c3ccc(OCC)cc3)C2=O)cc1`, for which the inhibition is 28%.

`O=C(Nc1ccccc1O)c1ncn[nH]1`: the inhibition was 8.9%.

Regarding `CCCCC(=O)Nc1n[nH]c(C)c1-c1ccc(Cl)cc1`, the inhibition was 2.8%.

Turning to `Cc1cccc(C(=O)NCCC2CCN(C(=O)Nc3cccc(Cl)c3)CC2)c1`, the inhibition is -18.9%.

As for `O=C(N/N=C/C=C\c1ccco1)c1ccco1`, the inhibition result was “inactive”.

`COc1ccc(C(=O)Nc2ccc(-n3nncc3-c3ccccc3)cc2)cc1OC`: the inhibition is 57% (active).

Regarding `O=C(CSc1nc2[nH]ncc2c(=O)n1-c1ccccc1)c1ccc(Cl)c(Cl)c1`, the inhibition was 48%.

On to `O=C(c1cccc(OCC2CCCN(C(=O)c3ccccc3F)C2)c1)N1CCCCC1` (centres undefined), for which the inhibition is -4.06%.

With `CCOc1cccc2c1OC(c1ccc(OC)c(OC)c1)N1N=C(c3ccco3)CC21` (centres undefined), the inhibition was 45%.

As to `O=C1OC(c2ccco2)=N/C1=C/c1ccc2c(c1)OCO2`, the inhibition was 29%.

Take `O=C1OC(c2cccc(Br)c2)=N/C1=C\c1ccc(I)cc1`: the inhibition is 5%.

On to `N#Cc1cccc(CN2CCC(=O)N([C@H](CO)c3ccccc3)CC2)c1`, for which the inhibition was 0.1%.

On to `COC(=O)C(C)Oc1ccc2c(c1)OC(=Cc1ccccc1C)C2=O` (centres undefined), for which the inhibition was 0.9%.

For `NNc1ncnc2sc3c(c12)CCCC3`, the inhibition is 100% (active).

Turning to `Cc1ccc(N2C(=O)CSC2c2ccccc2[N+](=O)[O-])cc1Cl` (centres undefined), the inhibition was 16%.

Turning to `COc1ccc2nc(NCCn3cccn3)sc2c1`, the inhibition is -1.7%.

`CCOC(=O)c1ccc(OCC2c3cc(OC)c(OC)cc3CCN2C(=O)c2ccccc2OC)cc1` (centres undefined): the inhibition was 34.4%.

Take `O=C(Cc1ccccc1F)N1CCOc2ccccc2C1`: the inhibition was 0.06%.

On to `CC1(C)c2ccccc2N2CC(=O)NC21/C=C/c1cccc(Br)c1` (centres undefined), for which the inhibition was 100% (active).

On to `Cc1cc(C(=O)NCCCn2ccnc2)ccc1[N+](=O)[O-]`, for which the inhibition was -2.3%.

In the case of `N#Cc1ccc(Sc2nc3ccccc3o2)c([N+](=O)[O-])c1`, the inhibition is 12%.

For `CCN(CC)CCC(c1cc(OC)c(OC)c(OC)c1)c1c(OC)cc(OC)c2c(-c3ccccc3)cc(=O)oc12` (centres undefined), the inhibition was -4.8%.

In the case of `COCCN=C1Nc2ccccc2CNC12CCN(C(=O)c1cccc(C(F)(F)F)c1)C2` (centres undefined), the inhibition was 18.7%.
